Compounds with a hit are over-represented: about 0.86% of the library has one in this group of screens.
BLM helicase inh – inhibitors of human Bloom syndrome helicase BLM; P54132; recombinant BLM DNA unwinding, fluorescence dequenching; Potency, µM (doses to about 56.1 µM), inactives show at the highest dose activity change, negative = inhibition, most hits filed as inhibitors; 0.2% of 350,000 active;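 also: plate controls were vehicle for no effect and no enzyme for full effect; nearly all actives have a fitted effect of over 35% in size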
Target sequence (P54132 whole entry, looked up): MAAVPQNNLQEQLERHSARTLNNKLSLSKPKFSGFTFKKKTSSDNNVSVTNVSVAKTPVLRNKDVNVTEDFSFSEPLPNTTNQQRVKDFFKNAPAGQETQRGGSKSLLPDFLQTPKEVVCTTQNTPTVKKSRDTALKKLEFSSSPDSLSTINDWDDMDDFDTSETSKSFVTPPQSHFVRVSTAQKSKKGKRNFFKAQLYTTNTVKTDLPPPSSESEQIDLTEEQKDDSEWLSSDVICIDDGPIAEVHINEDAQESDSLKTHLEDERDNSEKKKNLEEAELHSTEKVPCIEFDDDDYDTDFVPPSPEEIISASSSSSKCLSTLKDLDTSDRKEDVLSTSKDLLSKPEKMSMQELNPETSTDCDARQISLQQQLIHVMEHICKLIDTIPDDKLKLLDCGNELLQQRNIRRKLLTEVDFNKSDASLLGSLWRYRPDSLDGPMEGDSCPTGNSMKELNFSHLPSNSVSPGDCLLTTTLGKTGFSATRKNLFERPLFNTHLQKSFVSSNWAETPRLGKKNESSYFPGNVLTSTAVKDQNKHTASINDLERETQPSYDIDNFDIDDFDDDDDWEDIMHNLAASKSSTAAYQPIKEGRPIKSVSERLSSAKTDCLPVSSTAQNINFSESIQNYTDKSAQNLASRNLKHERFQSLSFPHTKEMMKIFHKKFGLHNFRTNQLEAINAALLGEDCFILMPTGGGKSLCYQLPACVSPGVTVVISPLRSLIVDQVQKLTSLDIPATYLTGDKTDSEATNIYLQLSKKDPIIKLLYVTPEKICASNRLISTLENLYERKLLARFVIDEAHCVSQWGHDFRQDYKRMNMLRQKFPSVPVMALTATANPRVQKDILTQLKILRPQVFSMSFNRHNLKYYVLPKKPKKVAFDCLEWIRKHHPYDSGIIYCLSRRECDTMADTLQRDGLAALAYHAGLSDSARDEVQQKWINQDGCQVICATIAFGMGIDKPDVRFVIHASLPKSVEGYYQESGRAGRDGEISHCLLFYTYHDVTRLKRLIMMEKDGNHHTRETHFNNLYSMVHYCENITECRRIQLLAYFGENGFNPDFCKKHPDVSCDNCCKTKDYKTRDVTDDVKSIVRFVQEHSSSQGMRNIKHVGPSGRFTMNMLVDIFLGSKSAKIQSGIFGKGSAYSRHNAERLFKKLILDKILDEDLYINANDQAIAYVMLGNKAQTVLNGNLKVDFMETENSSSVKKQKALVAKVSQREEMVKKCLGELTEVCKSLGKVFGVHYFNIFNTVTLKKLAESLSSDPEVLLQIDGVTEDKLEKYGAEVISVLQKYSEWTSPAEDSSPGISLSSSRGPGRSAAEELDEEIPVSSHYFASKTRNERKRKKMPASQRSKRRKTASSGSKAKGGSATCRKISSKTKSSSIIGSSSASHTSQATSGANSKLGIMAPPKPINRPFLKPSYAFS
APE1 inh – APE1 (human) endonuclease inhibition | P27695 | recombinant APE1, TAMRA/BHQ-2 abasic DNA cleavage fluorescence | Potency, µM (top dose mostly 65.8 µM), inactives show top-dose activity change, negative = inhibition, hits mostly inhibitors | 0.35% of 350,000 active | AID 2517;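 also: plate controls were vehicle for no effect and reference inhibitor for full effect; nearly all actives have a fitted effect of over 55% in size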
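Compound pre-exposure to 0.75 nM APE1, 15 min at ambient temperature. Reaction initiated with 50 nM TAMRA/BHQ-2 THF substrate, read immediately in kinetic mode, 525 nm excitation, 598 nm emission.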
FEN1 inh – inhibitors of human flap endonuclease 1; Potency, µM (highest dose often 114 µM), without a hit: at the top dose activity change, negative = inhibition, hits mostly inhibitors; 0.35% of 390,000 active; Recombinant FEN1 flap cleavage, fluorescence, 15 min; AID 588795; also: nearly all actives have a fitted effect of over 65% in size
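FEN1 at 10 nM preincubated with compounds 15 min at room temperature, then flap DNA substrate added at 50 nM final. Signal read at 0 and 15 min; concentration-response fitted with four-parameter Hill equation.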
Tb PGK inh – T. brucei PGK inhibition | PGK/GAPDH coupled, Kinase-Glo luminescence, 60 min | 0.043% of 380,000 active | P07378 | Potency, µM (series often up to 57.5 µM), for the others: top-dose activity change, negative = inhibition, actives largely listed as inhibitors; also: nearly all actives have a fitted effect of over 60% in size
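Luminescent ATP detection (Kinase-Glo Plus) follows a 60-minute room-temperature incubation, with wells lacking PGK as controls. Buffer: 100 mM TEA (pH 7.6), 5 mM MgCl2, 0.01% Tween-20. Coupling enzyme GAPDH (100 nM final) supplies unstable 1,3-BPG in-well.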
GLS inh – glutaminase GLS (human) inhibition; AID 624170; Potency, µM (series often up to 45.5 µM), for inactives: top-dose activity change, negative = inhibition, usual class: inhibitors; 0.21% of 410,000 active; GLS enzymatic activity, qHTS titration
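Enzyme dispensed in phosphate buffer (45 mM, pH 8.2, 0.02% Tween-20), compounds pinned in, then 1 mM L-glutamine solution and the glutamate oxidase–HRP–Amplex Red mix added; fluorescence read immediately and again after 30 min at room temperature.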
RECQ1 inh – inhibitors of human RECQ1 DNA helicase. 0.54% of 240,000 active. RECQ1 DNA unwinding, red fluorescence kinetic read. Potency, µM (top dose mostly 57.3 µM), for inactives: at the highest dose activity, negative = inhibition, most hits filed as inhibitors;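 also: plate controls were vehicle for no effect and no enzyme for full effect; nearly all actives have a fitted effect of over 30% in size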
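50 nM RECQ1T1 preincubated 15 min with compound in Tris pH 8.0 buffer with MgCl2, DTT, Tween-20 and 2.5 ug/ml poly(dI-dC); started with 200 nM TAMRA/BHQ-2 forked duplex and 2 mM ATP. Unwinding read as fluorescence (525/598 nm), two reads 2 h apart.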
* hit, by the source's call. Calls follow the shape of the dose curve; as a rule, active = well fitted curve in the direction sought with a large enough effect; inconclusive = small, poorly fitted or top-dose-only effect, or another doubt; inactive = no such curve, though single readings can be large; an effect the other way counts as inactive or inconclusive. Unless noted, % is scaled to controls: 0 for no effect and ±100 for the full control effect; potency is read from the fitted curve at half-maximal effect.

`COc1cc2nc(N3CCCN(C)CC3)nc(NC3CCN(Cc4ccccc4)CC3)c2cc1OC` gave FEN1 inh 17.8µM*.
Screening CC=Cc1cc(OC)c2c(c1)C(C)C(c1ccc(O)c(OC)c1)O2 (stereo unspecified) returned FEN1 inh -19.4%, Tb PGK inh 17.0% and GLS inh 8.91µM*.
Screening C#CCOCCOCCOCCNc1nc(N2CCN(C(=O)CCCCCCCCCCNC(=O)[C@H](CCCCN)n3cc(CCO)nn3)CC2)nc(N2CCN(C(=O)CCCCCCCCCCNC(=O)[C@H](CCCCN)n3cc(CCO)nn3)CC2)n1 returned APE1 inh -40.5%, FEN1 inh 79.4µM*, Tb PGK inh 13.0% and GLS inh inconclusive.
Screening COc1cc2c(NC3CCN(C)CC3)nc(N3CCCN(C)CC3)nc2cc1OCc1ccccc1 returned FEN1 inh 22.4µM*.
Screening COc1cc2nc(N3CCOCC3)nc(NC3CCN(Cc4ccccc4)CC3)c2cc1OC returned FEN1 inh -9.9%.
`CN=C(NC)NCc1ccccc1` gave GLS inh -4.3%.
`COc1cc2c(NC3CCN(C)CC3)nc(N3CCCN(C)CC3)nc2cc1OCC1CCNCC1` gave FEN1 inh 10µM*.
`CCOC(=O)C1=C(CSc2nc(-c3ccccc3)ccc2C#N)OC(N)=C(C#N)C1c1ccc(OC)cc1` (stereo unspecified) gave BLM helicase inh -13.3%, APE1 inh -8.6%, FEN1 inh inconclusive, Tb PGK inh -10.6%, GLS inh -8.9% and RECQ1 inh 10µM*.
Screening Fc1cccc(Cc2c(-c3ccco3)nc3ccc(Br)cn23)c1 returned GLS inh 15.8µM*.
CCN(CC)C(=O)c1ccc(-c2nnc(Nc3cccc(O)c3)c3ccccc23)cc1 was read as BLM helicase inh -0.6%, APE1 inh -4.9%, FEN1 inh -7.4%, Tb PGK inh inactive and GLS inh 19.2%.
For Cc1cc(C)cc(C(=O)C[n+]2cccc(Br)c2)c1 the results were FEN1 inh -2.6%.
Screening COc1ccc(Cl)cc1-c1n[nH]c(=S)n1C1CCCCC1 returned BLM helicase inh -2.4%, APE1 inh -1.0%, FEN1 inh -8.3%, Tb PGK inh 6.4%, GLS inh 3.98µM* and RECQ1 inh -17.4%.
`Cc1cccc2c(N)c3c(nc12)CCCC3` (tested in a mixture with another compound) gave BLM helicase inh 43.1%, APE1 inh inconclusive, FEN1 inh inconclusive, Tb PGK inh -5.1%, GLS inh -4.1% and RECQ1 inh inactive.
For Nc1ccc(C(=O)OCCc2ccccc2)cc1 the results were APE1 inh 1.8%, FEN1 inh -14.3%, Tb PGK inh inactive and GLS inh 0.1%.
For O=C1c2cccc3c(N4CCCCC4)ccc(c23)C(=O)N1c1cccc(O)c1 the results were BLM helicase inh 2.6%, APE1 inh -3.4%, FEN1 inh inconclusive, Tb PGK inh -0.9%, GLS inh 13.2% and RECQ1 inh inactive.
Oc1cc2c(cc1O)[C@H]1c3ccc(O)c(O)c3OC[C@@]1(O)C2 was read as BLM helicase inh -3.1%, APE1 inh inconclusive, FEN1 inh 35.5µM*, Tb PGK inh inconclusive, GLS inh inconclusive and RECQ1 inh -18.4%.

From PubChem BioAssay
